Assay results from the supplement of paper PMC11732987, “Enantioselective OTUD7B fragment discovery through chemoproteomics screening and high-throughput optimisation” (Communications Chemistry, 2025).

Key:
Experiment in all cases: log2 ratio of Biotin-Ahx-Ub-VS probe labelling (fragment/DMSO); higher = less target engagement (more negative = stronger competition), active = hit call of the paper (q ≤ 0.05, log2 ratio ≤ -1)
Conditions in all cases: compound concentration: 200 uM; treatment time: 3 h
USP42 = biological target: T1, USP42 (UniProt Q9H9J4)
T1 sequence (whole entry): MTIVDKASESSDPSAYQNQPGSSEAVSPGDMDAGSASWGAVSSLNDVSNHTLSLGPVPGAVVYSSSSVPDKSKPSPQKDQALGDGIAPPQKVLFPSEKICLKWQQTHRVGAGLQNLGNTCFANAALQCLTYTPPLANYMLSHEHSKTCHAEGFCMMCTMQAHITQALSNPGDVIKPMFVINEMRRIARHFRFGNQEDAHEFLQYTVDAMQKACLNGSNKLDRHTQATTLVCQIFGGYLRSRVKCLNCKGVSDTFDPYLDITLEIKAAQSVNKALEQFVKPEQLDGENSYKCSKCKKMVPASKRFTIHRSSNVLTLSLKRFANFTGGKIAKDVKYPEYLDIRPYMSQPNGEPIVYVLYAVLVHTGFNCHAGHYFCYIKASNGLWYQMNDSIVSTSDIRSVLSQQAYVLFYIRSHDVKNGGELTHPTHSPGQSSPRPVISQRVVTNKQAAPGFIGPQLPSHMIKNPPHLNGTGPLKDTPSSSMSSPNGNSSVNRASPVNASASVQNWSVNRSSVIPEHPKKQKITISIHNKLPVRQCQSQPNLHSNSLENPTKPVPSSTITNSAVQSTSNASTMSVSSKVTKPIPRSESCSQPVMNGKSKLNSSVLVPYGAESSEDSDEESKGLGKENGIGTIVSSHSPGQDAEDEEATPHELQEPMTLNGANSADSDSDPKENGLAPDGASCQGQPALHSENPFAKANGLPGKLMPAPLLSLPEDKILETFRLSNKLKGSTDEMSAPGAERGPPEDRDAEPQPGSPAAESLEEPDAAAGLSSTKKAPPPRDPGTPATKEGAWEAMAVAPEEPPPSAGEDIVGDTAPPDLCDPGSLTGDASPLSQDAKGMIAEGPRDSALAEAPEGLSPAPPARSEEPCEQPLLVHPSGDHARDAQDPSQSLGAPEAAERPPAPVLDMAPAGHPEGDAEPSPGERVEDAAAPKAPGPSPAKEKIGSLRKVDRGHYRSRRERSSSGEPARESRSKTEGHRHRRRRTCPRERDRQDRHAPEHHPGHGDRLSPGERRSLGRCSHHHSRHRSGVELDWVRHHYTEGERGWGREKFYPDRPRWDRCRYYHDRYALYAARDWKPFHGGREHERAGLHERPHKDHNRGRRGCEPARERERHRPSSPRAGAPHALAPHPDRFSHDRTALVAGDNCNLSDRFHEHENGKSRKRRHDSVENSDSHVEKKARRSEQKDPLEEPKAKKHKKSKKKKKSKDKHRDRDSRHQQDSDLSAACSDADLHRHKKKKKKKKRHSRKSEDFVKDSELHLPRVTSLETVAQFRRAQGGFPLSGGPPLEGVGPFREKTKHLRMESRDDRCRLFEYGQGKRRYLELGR
Outline: (§1)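 Fragment (200 µM) or vehicle was incubated for 3 h with triplicate HEK293T lysate samples of 495 µg, which were then treated with Biotin-Ahx-Ub-VS at 0.5 µM final for 1 h. Labelled DUBs were enriched on NeutrAvidin, digested with LysC and trypsin, and analysed by diaPASEF LC-MS/MS. Values are average log2 fragment/vehicle ratios from an unpaired t-test on global-median-normalised Spectronaut label-free quantities, using proteins with ≥2 unique peptides.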

USP46 = USP46 (UniProt P62068)
Outline: as §1

USP47 = biological target: T2, USP47 (UniProt Q96K76)
T2 sequence (whole entry): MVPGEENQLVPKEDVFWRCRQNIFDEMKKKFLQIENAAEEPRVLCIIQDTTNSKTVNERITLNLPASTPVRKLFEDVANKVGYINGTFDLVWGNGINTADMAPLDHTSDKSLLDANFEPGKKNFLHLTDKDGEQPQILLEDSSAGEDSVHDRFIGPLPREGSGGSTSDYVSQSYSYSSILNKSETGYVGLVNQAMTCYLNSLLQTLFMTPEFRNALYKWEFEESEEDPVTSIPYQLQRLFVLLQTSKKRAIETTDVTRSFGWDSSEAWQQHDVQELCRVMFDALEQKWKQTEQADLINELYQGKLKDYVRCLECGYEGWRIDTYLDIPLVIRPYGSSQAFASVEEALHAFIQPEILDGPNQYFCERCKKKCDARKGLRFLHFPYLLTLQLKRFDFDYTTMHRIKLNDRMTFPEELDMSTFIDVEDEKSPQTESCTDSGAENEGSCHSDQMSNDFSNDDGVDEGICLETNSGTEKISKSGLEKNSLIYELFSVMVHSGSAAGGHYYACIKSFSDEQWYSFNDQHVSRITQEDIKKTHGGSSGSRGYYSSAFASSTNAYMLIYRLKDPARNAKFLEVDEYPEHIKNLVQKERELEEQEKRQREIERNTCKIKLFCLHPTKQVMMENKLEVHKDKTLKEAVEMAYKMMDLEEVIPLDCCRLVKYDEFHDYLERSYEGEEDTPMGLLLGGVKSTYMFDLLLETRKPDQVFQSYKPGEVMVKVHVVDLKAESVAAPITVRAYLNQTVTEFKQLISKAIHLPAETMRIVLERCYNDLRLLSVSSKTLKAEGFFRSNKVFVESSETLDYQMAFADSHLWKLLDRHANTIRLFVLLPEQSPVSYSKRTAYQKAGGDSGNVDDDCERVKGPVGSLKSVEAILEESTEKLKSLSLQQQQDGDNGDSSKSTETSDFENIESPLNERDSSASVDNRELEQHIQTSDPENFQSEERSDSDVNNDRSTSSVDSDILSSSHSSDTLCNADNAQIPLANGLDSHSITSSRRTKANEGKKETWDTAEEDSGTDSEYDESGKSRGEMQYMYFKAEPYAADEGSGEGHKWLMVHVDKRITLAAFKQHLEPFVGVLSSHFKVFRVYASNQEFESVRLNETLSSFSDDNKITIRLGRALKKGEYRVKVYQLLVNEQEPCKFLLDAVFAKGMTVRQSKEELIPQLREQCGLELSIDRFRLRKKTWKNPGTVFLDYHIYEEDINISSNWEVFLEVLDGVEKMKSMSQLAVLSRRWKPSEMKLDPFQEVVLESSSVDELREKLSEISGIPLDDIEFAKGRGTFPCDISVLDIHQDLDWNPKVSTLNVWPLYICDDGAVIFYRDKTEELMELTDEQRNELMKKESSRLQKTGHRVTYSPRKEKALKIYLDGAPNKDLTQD
Outline: as §1

USP48 = biological target: T3, USP48 (UniProt Q86UV5)
T3 sequence (whole entry): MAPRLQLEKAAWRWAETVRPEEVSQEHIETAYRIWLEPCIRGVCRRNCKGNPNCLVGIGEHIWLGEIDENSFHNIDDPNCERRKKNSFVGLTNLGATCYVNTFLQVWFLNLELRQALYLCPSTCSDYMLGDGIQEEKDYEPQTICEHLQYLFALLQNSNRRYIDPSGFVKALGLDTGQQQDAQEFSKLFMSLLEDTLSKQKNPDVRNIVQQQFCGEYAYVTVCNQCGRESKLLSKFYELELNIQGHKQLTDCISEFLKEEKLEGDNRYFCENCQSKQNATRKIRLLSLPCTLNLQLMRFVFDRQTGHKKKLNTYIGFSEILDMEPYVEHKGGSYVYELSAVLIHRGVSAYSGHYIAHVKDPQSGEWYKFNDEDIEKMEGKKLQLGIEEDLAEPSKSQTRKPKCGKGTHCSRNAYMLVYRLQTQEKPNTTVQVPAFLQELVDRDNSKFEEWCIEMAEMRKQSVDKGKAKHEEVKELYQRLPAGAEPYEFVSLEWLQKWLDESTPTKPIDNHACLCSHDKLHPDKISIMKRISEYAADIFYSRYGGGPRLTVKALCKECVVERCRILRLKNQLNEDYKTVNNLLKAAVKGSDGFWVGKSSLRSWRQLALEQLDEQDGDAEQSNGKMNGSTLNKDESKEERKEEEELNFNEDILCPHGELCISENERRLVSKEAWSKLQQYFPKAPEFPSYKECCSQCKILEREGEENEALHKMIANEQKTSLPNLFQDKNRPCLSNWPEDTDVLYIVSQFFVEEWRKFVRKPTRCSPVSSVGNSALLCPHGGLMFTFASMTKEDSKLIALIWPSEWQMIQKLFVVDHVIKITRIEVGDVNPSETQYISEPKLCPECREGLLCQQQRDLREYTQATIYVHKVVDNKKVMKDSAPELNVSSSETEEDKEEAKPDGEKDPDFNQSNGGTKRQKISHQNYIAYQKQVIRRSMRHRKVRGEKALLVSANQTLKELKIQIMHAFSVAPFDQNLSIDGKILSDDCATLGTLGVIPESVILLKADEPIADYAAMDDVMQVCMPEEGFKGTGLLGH
Outline: as §1

USP5 = biological target: T4, USP5 (UniProt P45974)
T4 sequence (whole entry): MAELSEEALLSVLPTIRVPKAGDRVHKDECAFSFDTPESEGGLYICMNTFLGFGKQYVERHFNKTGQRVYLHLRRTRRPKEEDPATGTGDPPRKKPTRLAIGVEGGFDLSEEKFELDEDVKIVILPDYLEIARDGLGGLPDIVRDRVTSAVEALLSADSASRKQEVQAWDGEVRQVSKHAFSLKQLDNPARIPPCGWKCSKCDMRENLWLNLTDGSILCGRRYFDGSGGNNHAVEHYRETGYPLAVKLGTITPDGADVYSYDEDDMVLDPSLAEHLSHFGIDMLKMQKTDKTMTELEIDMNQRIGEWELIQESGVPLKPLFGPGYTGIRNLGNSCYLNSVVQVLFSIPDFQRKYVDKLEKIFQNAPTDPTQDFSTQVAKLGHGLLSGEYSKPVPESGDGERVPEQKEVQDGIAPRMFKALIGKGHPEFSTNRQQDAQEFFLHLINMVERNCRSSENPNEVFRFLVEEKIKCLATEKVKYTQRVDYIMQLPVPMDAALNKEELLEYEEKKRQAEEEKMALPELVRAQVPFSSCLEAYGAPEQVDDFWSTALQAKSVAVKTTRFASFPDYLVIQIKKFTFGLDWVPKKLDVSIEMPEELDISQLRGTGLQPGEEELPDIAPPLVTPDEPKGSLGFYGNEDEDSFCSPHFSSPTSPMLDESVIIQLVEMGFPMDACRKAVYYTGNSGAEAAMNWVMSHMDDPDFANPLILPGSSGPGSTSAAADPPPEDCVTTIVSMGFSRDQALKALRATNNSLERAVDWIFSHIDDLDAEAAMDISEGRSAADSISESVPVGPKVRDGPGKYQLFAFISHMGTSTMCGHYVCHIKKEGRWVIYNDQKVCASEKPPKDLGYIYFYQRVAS
Outline: as §1

USP54 = USP54 (UniProt Q70EL1)
Outline: as §1

USP7 = USP7 (UniProt Q93009)
Outline: as §1

USP8 = biological target: T5, USP8 (UniProt P40818)
T5 sequence (whole entry): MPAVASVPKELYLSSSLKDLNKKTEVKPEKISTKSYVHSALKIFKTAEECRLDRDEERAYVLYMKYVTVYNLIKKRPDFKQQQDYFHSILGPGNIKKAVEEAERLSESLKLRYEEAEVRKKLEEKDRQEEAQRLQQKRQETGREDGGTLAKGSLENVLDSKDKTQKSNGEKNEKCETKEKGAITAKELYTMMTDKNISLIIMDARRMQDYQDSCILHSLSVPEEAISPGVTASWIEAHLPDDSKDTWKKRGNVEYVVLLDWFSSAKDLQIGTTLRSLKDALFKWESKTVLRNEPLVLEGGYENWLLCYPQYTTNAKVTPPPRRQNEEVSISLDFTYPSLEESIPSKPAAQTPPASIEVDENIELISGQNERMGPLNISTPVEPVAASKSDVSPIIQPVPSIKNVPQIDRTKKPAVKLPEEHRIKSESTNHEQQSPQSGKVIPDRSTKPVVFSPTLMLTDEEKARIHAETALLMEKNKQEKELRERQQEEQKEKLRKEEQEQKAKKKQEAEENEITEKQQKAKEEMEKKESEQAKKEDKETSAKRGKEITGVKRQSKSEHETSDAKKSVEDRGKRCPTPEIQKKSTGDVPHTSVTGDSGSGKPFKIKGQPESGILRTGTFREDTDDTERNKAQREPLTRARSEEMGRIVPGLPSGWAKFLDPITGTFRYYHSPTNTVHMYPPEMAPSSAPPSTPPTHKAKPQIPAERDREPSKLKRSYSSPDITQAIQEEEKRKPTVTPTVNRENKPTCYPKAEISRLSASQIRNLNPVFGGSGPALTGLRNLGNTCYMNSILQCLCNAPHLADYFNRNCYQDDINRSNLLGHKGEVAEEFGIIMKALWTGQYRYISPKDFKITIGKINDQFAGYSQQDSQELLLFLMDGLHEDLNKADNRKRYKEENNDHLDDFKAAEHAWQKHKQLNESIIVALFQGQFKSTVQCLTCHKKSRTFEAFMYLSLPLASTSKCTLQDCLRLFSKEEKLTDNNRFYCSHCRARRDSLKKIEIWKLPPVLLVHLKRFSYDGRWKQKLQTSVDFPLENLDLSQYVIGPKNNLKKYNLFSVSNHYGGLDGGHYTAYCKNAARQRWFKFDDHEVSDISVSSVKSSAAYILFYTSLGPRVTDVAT
Outline: as §1

Measured: log2 ratio of Biotin-Ahx-Ub-VS probe labelling

Sequence of USP7 (Q93009 whole entry, looked up): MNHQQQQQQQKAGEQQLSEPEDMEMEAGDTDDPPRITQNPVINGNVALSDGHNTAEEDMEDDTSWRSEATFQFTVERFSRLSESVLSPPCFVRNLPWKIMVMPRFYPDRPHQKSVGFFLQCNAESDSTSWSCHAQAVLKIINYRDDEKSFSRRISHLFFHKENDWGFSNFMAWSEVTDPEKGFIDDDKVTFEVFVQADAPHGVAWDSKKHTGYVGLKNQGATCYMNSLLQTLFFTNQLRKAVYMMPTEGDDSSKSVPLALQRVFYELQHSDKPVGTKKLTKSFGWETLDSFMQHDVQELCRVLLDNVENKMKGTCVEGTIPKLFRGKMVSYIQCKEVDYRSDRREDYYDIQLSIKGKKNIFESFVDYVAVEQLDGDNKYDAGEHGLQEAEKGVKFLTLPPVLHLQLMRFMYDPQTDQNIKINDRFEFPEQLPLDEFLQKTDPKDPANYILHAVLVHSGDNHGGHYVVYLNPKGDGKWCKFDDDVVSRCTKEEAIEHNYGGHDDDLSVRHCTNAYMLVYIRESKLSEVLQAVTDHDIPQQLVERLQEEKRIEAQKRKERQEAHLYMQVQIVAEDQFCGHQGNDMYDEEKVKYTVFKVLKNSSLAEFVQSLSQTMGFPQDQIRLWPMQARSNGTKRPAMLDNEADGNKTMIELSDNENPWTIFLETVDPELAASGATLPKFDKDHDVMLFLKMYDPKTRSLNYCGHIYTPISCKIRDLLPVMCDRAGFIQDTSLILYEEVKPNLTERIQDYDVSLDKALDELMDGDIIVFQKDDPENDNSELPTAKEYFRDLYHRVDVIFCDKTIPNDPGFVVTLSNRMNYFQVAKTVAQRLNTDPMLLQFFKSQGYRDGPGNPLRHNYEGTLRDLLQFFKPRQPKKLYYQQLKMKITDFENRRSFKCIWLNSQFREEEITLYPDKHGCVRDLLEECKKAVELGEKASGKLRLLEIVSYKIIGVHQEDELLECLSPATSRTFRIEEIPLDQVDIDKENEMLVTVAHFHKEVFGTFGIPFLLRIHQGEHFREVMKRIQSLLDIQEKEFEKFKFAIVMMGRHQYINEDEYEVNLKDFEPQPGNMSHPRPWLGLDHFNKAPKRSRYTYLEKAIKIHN
Sequence of USP54 (Q70EL1 whole entry): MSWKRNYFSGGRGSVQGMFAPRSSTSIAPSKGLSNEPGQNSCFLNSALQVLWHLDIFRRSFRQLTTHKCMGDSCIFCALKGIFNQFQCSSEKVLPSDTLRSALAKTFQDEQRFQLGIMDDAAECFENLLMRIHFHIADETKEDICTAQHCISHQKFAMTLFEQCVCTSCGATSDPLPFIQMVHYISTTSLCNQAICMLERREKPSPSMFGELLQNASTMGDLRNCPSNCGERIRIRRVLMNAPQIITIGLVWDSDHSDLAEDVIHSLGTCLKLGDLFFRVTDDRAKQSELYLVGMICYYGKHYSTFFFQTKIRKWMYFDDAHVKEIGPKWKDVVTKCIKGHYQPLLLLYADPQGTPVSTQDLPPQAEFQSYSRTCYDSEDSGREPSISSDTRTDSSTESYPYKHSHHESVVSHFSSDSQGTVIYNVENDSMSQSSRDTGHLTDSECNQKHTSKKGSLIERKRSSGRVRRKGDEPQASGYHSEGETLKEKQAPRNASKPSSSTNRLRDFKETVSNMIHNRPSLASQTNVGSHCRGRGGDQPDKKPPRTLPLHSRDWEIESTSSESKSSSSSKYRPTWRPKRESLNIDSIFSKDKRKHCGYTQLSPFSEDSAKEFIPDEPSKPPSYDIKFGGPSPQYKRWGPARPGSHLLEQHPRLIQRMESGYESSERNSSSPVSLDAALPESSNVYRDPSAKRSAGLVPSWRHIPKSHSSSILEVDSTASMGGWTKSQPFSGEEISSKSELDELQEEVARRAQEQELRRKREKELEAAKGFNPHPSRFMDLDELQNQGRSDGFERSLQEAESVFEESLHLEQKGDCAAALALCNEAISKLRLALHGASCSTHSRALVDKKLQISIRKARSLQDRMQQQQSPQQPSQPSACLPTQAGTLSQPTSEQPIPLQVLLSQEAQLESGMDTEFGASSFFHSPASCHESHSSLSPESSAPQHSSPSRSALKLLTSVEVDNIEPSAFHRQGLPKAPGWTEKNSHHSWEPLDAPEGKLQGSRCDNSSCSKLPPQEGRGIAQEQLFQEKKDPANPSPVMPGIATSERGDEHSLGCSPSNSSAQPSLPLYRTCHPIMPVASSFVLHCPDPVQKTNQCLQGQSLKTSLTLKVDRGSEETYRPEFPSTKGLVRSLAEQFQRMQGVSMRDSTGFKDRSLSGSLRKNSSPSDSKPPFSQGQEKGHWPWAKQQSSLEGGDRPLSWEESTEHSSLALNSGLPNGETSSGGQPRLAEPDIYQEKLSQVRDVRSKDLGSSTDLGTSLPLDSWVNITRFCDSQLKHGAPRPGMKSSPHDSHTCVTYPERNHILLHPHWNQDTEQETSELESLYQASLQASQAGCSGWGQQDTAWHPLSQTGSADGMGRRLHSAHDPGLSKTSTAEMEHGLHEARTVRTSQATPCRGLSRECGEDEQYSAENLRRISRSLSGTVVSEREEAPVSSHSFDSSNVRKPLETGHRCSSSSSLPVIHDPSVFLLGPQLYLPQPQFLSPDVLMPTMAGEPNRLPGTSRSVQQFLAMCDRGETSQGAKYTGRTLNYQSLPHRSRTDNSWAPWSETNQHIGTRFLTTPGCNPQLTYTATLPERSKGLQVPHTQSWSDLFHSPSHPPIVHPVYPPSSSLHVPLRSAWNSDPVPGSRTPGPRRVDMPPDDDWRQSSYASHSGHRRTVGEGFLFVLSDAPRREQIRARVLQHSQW
Sequence of USP46 (P62068 whole entry): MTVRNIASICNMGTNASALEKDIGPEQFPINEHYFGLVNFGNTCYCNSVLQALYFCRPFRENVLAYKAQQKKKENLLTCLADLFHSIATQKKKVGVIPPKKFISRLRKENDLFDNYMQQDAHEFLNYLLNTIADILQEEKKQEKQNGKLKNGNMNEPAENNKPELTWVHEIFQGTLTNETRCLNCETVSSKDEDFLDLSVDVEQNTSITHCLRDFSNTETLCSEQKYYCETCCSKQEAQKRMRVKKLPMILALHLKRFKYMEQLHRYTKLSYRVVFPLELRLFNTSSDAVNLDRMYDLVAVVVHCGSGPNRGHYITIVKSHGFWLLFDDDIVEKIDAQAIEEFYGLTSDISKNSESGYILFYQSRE

CN1C(=O)c2ccc(NC(=O)CCl)cc2C1=O
inactive: USP42 0.714 | USP46 -0.152 | USP47 -0.217 | USP48 -0.208 | USP5 -0.508 | USP54 0.112 | USP7 -0.743 | USP8 -0.236
